Several values for one entry are separate records, joined by “and”; a condition that tells them apart may be missing. Equal entries are not always repeated. About 5,400 (1.8%) of roughly 300,000 compounds were called active. A call without a number means that no potency is given here. Roughly 28% stayed inconclusive and do not appear here. Calls follow the shape of the full dose curve; tested in HEK293 cells. For the sample, actives were picked, then their nearest neighbours and some compounds at random. The source holds several records for some structures; these can differ, active in one and inactive in another.
Assay: qHTS for inhibitors of binding or entry into cells for Marburg Virus
Settings: Marburg virus pseudotyped entry inhibition, cell reporter; series mostly up to 37.8 µM
Potency is read from the fitted curve at half-maximal effect.

Row | SMILES | Potency
1 | c1ccc(-c2nnc(N3CCOCC3)c3ccccc23)cc1 | inactive
2 | COc1ccc(Cl)cc1NC(=O)c1cccc(N2C(=O)C3CC=CCC3C2=O)c1 (stereo unspecified) | inactive
3 | O=[N+]([O-])c1ccccc1/C=C/CN1CCCC(CO)C1 (stereo unspecified) | inactive
4 | COC(=O)C/C=C/[C@@H](C)[C@@H](/C=N/OC[C@@H](O)[C@H]1O[C@@H]2OC(C)(C)O[C@@H]2[C@H]1O)OC | inactive
5 | CCOc1cccc(NC(=O)Cn2nc(-c3ccc4c(c3)OCCO4)ccc2=O)c1 | inactive
6 | O=C(c1ccc2c(c1)N(Cc1ccccc1)C(=O)c1ccccc1S2(=O)=O)N1CCCC1 | inactive
7 | COc1ccc(Cl)cc1NC(=O)CN1CCN(C(=O)N2CCOCC2)CC1 | inactive
8 | Cc1cc(NC(=O)CSc2nnnn2-c2ccc(F)cc2)no1 | inactive
9 | CCN(CC(=O)Nc1c(F)cccc1F)C(=O)Cc1cccs1 | inactive
10 | O=C(CSC(=S)N1CCOCC1)c1cc(Br)cc(Br)c1O | inactive
11 | CCN(CC)CCOc1ccc2c(c1)C(=NNC(=O)c1ccccn1)c1cc(OCCN(CC)CC)ccc1-2 | 10.3 µM (active)
12 | CCCCN(C(=O)c1ccc(C)o1)c1c(N)n(CCCC)c(=O)[nH]c1=O | inactive
13 | COc1ccc(-n2nc(C(=O)NCC(=O)N3CCN(c4ccccc4OC)CC3)c3ccccc3c2=O)c(OC)c1 | inactive
14 | CC(=O)OC1C2(CC3N4C(=O)C5(CO)SSC4(CC31O)C(=O)N5C)OC(C)C(C)(C)C2=O (stereo unspecified) | 1.41 µM (active)
15 | Cc1noc(/C=C/c2ccco2)c1S(=O)(=O)N1CCC(C(=O)Nc2ccc(Cl)cn2)CC1 | 6.51 µM (active)
16 | Cc1ccsc1C(=O)NNC(=O)COc1ccc(Br)cc1 | inactive
17 | Cn1c(CNC(=O)c2ccco2)nnc1SCC(=O)N1CCN(c2ccccc2)CC1 | inactive
18 | FC(F)(F)Oc1ccc(NC(=S)NCc2ccccc2)cc1 | 11.2 µM (active)
19 | COc1ccc(OC)c(NC(=O)C2CCCN2S(=O)(=O)c2cccc3nsnc23)c1 (stereo unspecified) | inactive
20 | Cc1cccc2[nH]c(CN(C)C(=O)C3CCC(=O)N(CCc4ccccc4)C3)nc12 (stereo unspecified) | inactive
21 | COc1ccc(N2CCN(CCNC(=O)Nc3cc(Cl)ccc3Cl)CC2)cc1 | inactive
22 | Cc1cccc(NC(=O)C2CCN(C(=O)NC3CCCCC3)CC2)c1 | inactive
23 | CCOc1cc(C)c(S(=O)(=O)NCc2ccccn2)cc1C | inactive
24 | CC(C)c1nc(NC[C@H]2CCCO2)c(C#N)c2c1COC(C)(C)C2 | inactive
25 | COc1ccccc1C(=O)OCC(=O)Nc1cccc(S(=O)(=O)NC2=NCCCCC2)c1 | inactive
26 | Cc1ccc(NC(=O)CSc2nc(=O)n(CCN(C)C)c3c2CCCC3)c(C)c1 | inactive

Row | SMILES | Potency
27 | Cc1ccc(Br)c(NS(=O)(=O)c2cccc(C(=O)N3CCNC(=O)C3)c2)c1 | inactive
28 | Cc1ccc(C(=O)Nc2ccc(NC(=O)c3cccs3)cc2)c(C)c1 | inactive
29 | CCOC(=O)N1CCC(N2Cc3cccc(C(=O)Nc4ccc(S(=O)(=O)N(CC)CC)cc4)c3C2=O)CC1 | inactive
30 | O=C(c1ccco1)N1CCN(C(=S)Nc2cc(F)cc(F)c2)CC1 | inactive
31 | CC(=O)c1c(C)[nH]c(C(=O)OCC(=O)Nc2cc(S(=O)(=O)N3CCCCC3)ccc2C)c1C | 9.2 µM (active)
32 | CC1CN(CCOc2ccccc2[N+](=O)[O-])CC(C)O1 (stereo unspecified) | inactive
33 | Cc1ccc(NC(=O)CSc2nnc(CNC(=O)c3ccccc3F)o2)cc1Cl | inactive
34 | c1ccc2cc(OCCN3CCCC3)ccc2c1 | inactive
35 | C1CCC2=C(C1)CN1CCCC1=N2 | inactive
36 | CCOc1ccc(CCNC(=O)CSc2cc(=O)n(C)c3ccc(Cl)cc23)cc1OCC | inactive
37 | COc1ccc(/C=N/Nc2nc(-c3ccc(C)cc3)c(C#N)c(=O)[nH]2)cc1 | inactive
38 | COc1ccc(S(=O)(=O)N2CCCCC2)cc1Br | inactive
39 | COc1ccc(CCC(=O)Nc2ccc(Cl)c(S(=O)(=O)N3CCOCC3)c2)cc1OC | 6.31 µM (active)
40 | COc1ccc(C(=O)Nc2ccnn2C2CCN(Cc3ccncc3)CC2)cc1 | inactive
41 | Cc1ccccc1N1CCN(C(=O)c2cccnc2)CC1 | inactive
42 | Cc1csc(SCC(=O)Nc2sccc2C#N)n1 | 4.47 µM (active)
43 | COc1ccc(C(=O)CC(=O)c2ccc(C)cc2)c(O)c1 | inactive
44 | COc1cc2c(cc1OC)CN(C(C)C(=O)Nc1cccc(S(=O)(=O)N3CCOCC3)c1)CC2 (stereo unspecified) | inactive
45 | Cc1cccc(NC(=O)C2CCN(S(=O)(=O)c3c(C)noc3/C=C/c3ccco3)CC2)c1 | inactive
46 | COc1ccc(Nc2cc(C)nc(-n3nc(C)cc3C)n2)cc1 | 1.3 µM (active)
47 | CC(C)OC(=O)c1ccc(NCc2cc(O)ccc2O)cc1Cl | 2.24 µM (active)
48 | O=C1NC(Nc2nc3ccccc3s2)(C(F)(F)F)C(=O)N1C1CCCCC1 (stereo unspecified) | 6.51 µM (active)
49 | Cc1ccc(-c2csc(NC(=O)C3=COCCO3)n2)cc1C | inactive
50 | NCCCCCC(=O)N/N=C/c1ccc2nccnc2c1 | 2.82 µM (active)
51 | O=C(Nc1cccc(Cl)c1Cl)c1ccccc1NC(=O)C1CC=CCC1C(=O)O (stereo unspecified) | inactive
52 | Oc1cc2c(cc1O)CN(C(=S)NCCc1ccc(Cl)cc1)CCC2 | inactive and 355 nM (active)

Row | SMILES | Potency
53 | CC(C)(C)NCc1cc(Br)ccc1OC1CCCC1 | 23.1 µM (active)
54 | CCOc1ccc(NC(=O)CN(C)C(=O)Cc2sc(C)nc2-c2ccc(F)cc2)cc1OCC | inactive
55 | Fc1ccc2[nH]c3c(N4CCN(Cc5ccc6c(c5)OCO6)CC4)ncnc3c2c1 | 8.91 µM (active)
56 | CCc1ccc(N(C(=O)c2csnn2)C(C(=O)NC2CCCCC2)c2ccncc2)cc1 (stereo unspecified) | inactive
57 | Cc1cc(N/C=C\C(=O)c2cccc3ccccc23)no1 | inactive
58 | COC(=O)CC=C[C@@H](C)[C@@H](C=NOC[C@H]1O[C@H](c2ccccc2)C=C[C@H]1Oc1ccc(OC)cc1)N[S+](=O)([O-])c1ccc(C)cc1 | inactive
59 | CCOc1ccc(C2C(C(=O)O)c3ccccc3C(=O)N2CCN2CCOCC2)cc1 (stereo unspecified) | inactive
60 | O=C1C(=O)N(CCN2CCOCC2)[C@@H](c2ccccn2)/C1=C(/O)c1ccc(F)cc1 | inactive
61 | COc1ccc(OC)c(NC(=O)c2sc3nc(C)cc(C)c3c2N)c1 | inactive
62 | O=c1[nH]c(NCCO)nnc1Cc1ccc(Cl)cc1 | inactive
63 | Cc1nn(Cc2ccccc2)c(C)c1NS(=O)(=O)c1ccccc1 | inactive
64 | O=C(OC12CC3CC(CC(C3)C1)C2)c1ccc(NCc2cc(O)ccc2O)cc1 | 4.47 µM (active)
65 | O=C1CC2(CCCC2)C(=O)N1CN1CCN(S(=O)(=O)c2ccc(F)cc2F)CC1 | inactive
66 | Cc1ccc(-c2csc(C(C#N)=C(O)CN3CCN(C(=O)c4ccco4)CC3)n2)cc1 | inactive
67 | O=C1CN(C(=O)COc2c(Cl)cccc2Cl)c2ccccc2N1 | inactive
68 | Cc1ccc2nc(SCC(=O)N3CCN(c4ccccc4)CC3)nc(=O)n2c1 | inactive
69 | CCN(CC(=O)Nc1cc(Cl)ccc1C)C(=O)CSCc1ccccc1 | inactive
70 | CCOc1cc(CNCc2ccccn2)ccc1OCC(=O)NC(C)(C)C | 7.08 µM (active)
71 | CSCCC(NS(=O)(=O)/C=C/c1ccccc1)C(=O)N1CCC(C)CC1 (stereo unspecified) | inactive
72 | CN(C)CCn1c2c(c(SCC(=O)Nc3ccccc3C(F)(F)F)nc1=O)CCCC2 | inactive
73 | Cc1ccc(NC(=O)c2cc(-c3ccc(C)o3)nc3ccccc23)nc1 | inactive
74 | Cc1nn(-c2ccccc2)c(C)c1NC(=O)COC(=O)Cc1ccccc1 | inactive
75 | CCC(C(=O)OCCN(CC)CC)c1ccccc1 (stereo unspecified) | inactive
76 | CC(=O)c1ccc(NC(=O)c2ccc3c(Cl)c4c(nc3c2)CCCC4)cc1 | inactive
77 | CC(=O)OC[C@H]1O[C@H](C/C=N/OC[C@@H](O)COCc2ccco2)C=C[C@@H]1OC(C)=O | inactive
78 | CC(C)CO/N=C1\C[C@@H](O)[C@@H](O)[C@@H]2[C@@H]3C(=O)N(C[C@@H]4CCCO4)C(=O)[C@@H]3CC[C@@H]12 | inactive

Row | SMILES | Potency
79 | Cc1ccc(CCC(=O)Nc2ncc(Cc3cc(Cl)ccc3Cl)s2)o1 | 0.651 µM (active)
80 | O=C(NNS(=O)(=O)c1ccc(F)cc1)c1ccc([N+](=O)[O-])cc1Cl | inactive
81 | O=C(O)CCCc1ccccc1 | inactive
82 | COc1ccc(CCNc2nc(C)cc(C)n2)cc1OC | inactive
83 | CCOc1ccc(CN2CCN(Cc3ccon3)CC2CCO)cc1 (stereo unspecified) | inactive
84 | O=C(NNS(=O)(=O)c1ccc([N+](=O)[O-])cc1)C1CCCCC1 | inactive
85 | CCNC(=O)N1c2ccccc2Sc2ccccc21 | inactive
86 | COc1ccc(NS(=O)(=O)c2ccc(C)c(C(=O)NCC(c3cccs3)N3CCOCC3)c2)cc1 (stereo unspecified) | inactive
87 | CCN(Cc1ccccc1)C(=O)Cc1ccc(OC)c(S(=O)(=O)N2CCOCC2)c1 | inactive
88 | CCCCn1c(N)c(N(CC(C)C)C(=O)c2ccc(Br)o2)c(=O)[nH]c1=O | inactive
89 | CCOc1ccc(NC(=O)CSc2c3c(nc4ccccc24)CCCC3)cc1 | inactive
90 | O=C(COC(=O)c1ccc(Oc2ccccc2)cc1)Nc1nnc(-c2ccccc2)o1 | inactive
91 | CN(Cc1ccccc1)C(=O)COC(=O)/C=C/c1ccc2c(c1)OCO2 | inactive
92 | CC(C)(C)NCC(O)COc1cccc2[nH]c(=O)[nH]c12 (stereo unspecified) | inactive
93 | O=C(CSC(=S)N1CCOCC1)c1ccccc1 | 7.31 µM (active)
94 | COc1ccc(C)cc1NC(=S)N1CCOCC1 | inactive
95 | CCOC(=O)c1ccc(NC(=O)CSc2ncccn2)cc1 | inactive
96 | Cc1cc(C(=O)N/N=C/c2ccccn2)c2ccccc2n1 | inactive
97 | COc1ccccc1OCCNCC(O)COc1cccc2[nH]c3ccccc3c12 (stereo unspecified) | 11.6 µM (active)
98 | COc1cccc(/C=N/Nc2cc(C)nc(-c3ccccc3O)n2)c1O | 5.62 µM (active)
99 | COCCNC(=O)COc1ccc(N(C)S(=O)(=O)c2ccc3ccccc3c2)cc1 | inactive
100 | Cc1ccc(C(=O)Nc2ccc3c(c2)OCCO3)cc1S(=O)(=O)N1CCOCC1 | inactive
101 | COc1cc(C(=O)Nn2c(CC(C)C)nc3ccccc3c2=O)cc(OC)c1OC | inactive

— PubChem BioAssay AID540276 (National Center for Advancing Translational Sciences (NCATS), 2011)
